Laboratory results taken from PubChem BioAssay AID652105 (National Center for Advancing Translational Sciences (NCATS), 2013).
Screen size: about 330,000 compounds; about 4,100 (1.2%) were called active. Not shown: some 2% with an inconclusive outcome. Only a selection was taken, and actives are over-represented in it overall. Unmarked numbers belong to inactive results. Rule for the calls: active = max response of -50% or lower; inconclusive = between -30% and -50%; inactive = -30% or higher.

molecular target: Phosphatidylinositol 5-phosphate 4-kinase type-2 alpha (Homo sapiens) (UniProt P48426); test: qHTS for Inhibitors of phosphatidylinositol 5-phosphate 4-kinase (PI5P4K); details: PI5P4Kalpha enzyme, ADP-Glo luminescence, 60 min; active compounds read low; note: value at the top dose of about 77 µM
Sequence (P48426 whole entry, looked up): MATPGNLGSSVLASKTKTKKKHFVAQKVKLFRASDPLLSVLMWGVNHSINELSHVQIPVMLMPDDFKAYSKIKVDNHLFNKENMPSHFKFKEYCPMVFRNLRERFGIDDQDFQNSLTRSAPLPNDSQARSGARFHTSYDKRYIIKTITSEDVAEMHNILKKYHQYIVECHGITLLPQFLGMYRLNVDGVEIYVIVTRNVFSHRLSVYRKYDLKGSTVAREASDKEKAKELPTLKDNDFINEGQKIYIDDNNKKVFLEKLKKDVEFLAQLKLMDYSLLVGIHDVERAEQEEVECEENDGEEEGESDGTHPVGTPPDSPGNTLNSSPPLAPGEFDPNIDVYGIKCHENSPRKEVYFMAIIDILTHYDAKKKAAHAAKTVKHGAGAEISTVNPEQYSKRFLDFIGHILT
Summary of the method: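 Compounds were pin-transferred onto PI5P4Kalpha and substrate in HEPES pH 7.4 buffer with EGTA, CHAPS and 5% DMSO. ATP (5 microM final) started the reaction, which ran 60 minutes at room temperature before ADP-Glo detection.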
% is set by controls: 0 for no effect and ±100 for the full control effect.

How did the max response turn out when `CC1(Oc2ccccc2-c2ccno2)CCN(Cc2ccc(-c3ccccc3)o2)C1` (stereo not drawn) was run?
Its max response is -1.74%.

`CCCCCCN1CCN(C2CN(Cc3cn(Cc4ccc(F)cc4)nn3)S(=O)(=O)C2)CC1` (stereo not drawn) was tested. Which max response did it give?
Its max response is 0.312%.

How did the max response turn out when `CC(=O)Nc1cc(-c2ccc(N3CCN(C)CC3)cc2)cn2c(-c3ccc(F)cc3)cnc12` was run?
The max response was -9.82%.

For `O=C(O)c1ccccc1N=N/C(=N/Nc1cc(S(=O)(=O)O)ccc1O)c1ccccc1`, which max response is on record?
Its max response is -101% (active).

For `O=c1oc(/C=C/c2ccccc2)nc2ccccc12`, which max response is on record?
The max response was 8.43%.

Which max response does the source give for `COc1ccc(/C=N/NC(=O)c2ccc3c(c2)OCCO3)c(OC)c1` here?
The max response was 3.95%.

Which max response does the source give for `COc1ccc(CCNC(=O)CN(c2ccccc2)S(=O)(=O)c2ccccc2)cc1` here?
The max response was -3.29%.

For `Cc1ccc(-c2ccc(CN3C(C)C(=O)N(Cc4cn(CCC5OCCCO5)nn4)CCS3(=O)=O)cc2)cc1` (stereo not drawn), which max response is on record?
Its max response is -1.32%.

`CCC(=O)N1CCC(C)(C(=O)Nc2cc(OC)c(OC)c(OC)c2)C1` (stereo not drawn) was tested. Which max response did it give?
The max response was 10.8%.

For `C[C@H]1CN([C@@H](C)CO)C(=O)c2cc(Br)cnc2O[C@H]1CN(C)S(=O)(=O)c1cccs1`, which max response is on record?
The max response was 6.03%.

`O=S1(=O)CC(N2CCN(CCO)CC2)CN1Cc1cn(Cc2ccc(Cl)cc2)nn1` (stereo not drawn) was tested. Which max response did it give?
The max response was -1.75%.

For `CCCCCn1nnnc1-c1nc2cc3ccccc3cc2[nH]c1=O`, which max response is on record?
The max response was -6.84%.

`CCOC(=O)c1ccc(Nc2cc3ccccc3c(=O)[nH]2)cc1` was tested. Which max response did it give?
The max response was 3.2%.

With `COc1ccc(S(=O)(=O)Nc2ccc3c(c2)OCO3)cc1Cl` as the compound, how does the max response read?
Its max response is -4.52%.

For `CC1CCN(c2ccc3c(c2)S(=O)(=O)c2cc(C(=O)O)ccc2C3=O)CC1`, which max response is on record?
Its max response is -56.6% (active).

`O=C(N/N=C/c1cc(Cl)cc([N+](=O)[O-])c1O)C(O)(c1ccccc1)c1ccccc1` was tested. Which max response did it give?
Its max response is 3.34%.

With `N#Cc1c(-c2cccs2)nc(SCC(=O)c2ccc(Br)cc2)[nH]c1=O` as the compound, how does the max response read?
The max response was -61.8% (active).

How did the max response turn out when `COc1ccc(NC(=O)c2sc(=O)n(Cc3ccc(S(=O)(=O)N(C)C)cc3)c2C)cc1` was run?
The max response was -4.44%.

`Cc1nn(CC(=O)Nc2ccc(F)cc2)c(=O)c2ccccc12` was tested. Which max response did it give?
Its max response is -3.79%.

How did the max response turn out when `O=C1c2ccccc2-c2ccccc2NC1O` (stereo not drawn) was run?
Its max response is -1.89%.

`O=C(Cn1cnc2c(OCc3ccccc3)ncnc21)NCc1nc2ccccc2[nH]1` was tested. Which max response did it give?
The max response was -52.2% (active).

With `NS(=O)(=O)c1ccc(-c2ccc(/C=C3\SC(=O)NC3=O)o2)cc1` as the compound, how does the max response read?
The max response was -52.9% (active).

How did the max response turn out when `COc1ccc(/C=C(/CC(=O)Nc2ccc(C)cc2)c2nc3ccccc3s2)cc1` was run?
Its max response is -7.45%.

With `CCOC(=O)/C(N=Nc1cc(C(=O)O)cc(C(=O)O)c1)=C(\O)CCl` as the compound, how does the max response read?
Its max response is -52.4% (active).

How did the max response turn out when `Cc1ccc(Cc2c(-c3ccc(Cl)cc3)nc3c4ccccc4ccn23)cc1` was run?
Its max response is 19.7%.

For `O=C(NCc1cccnc1)c1cc(C2CCCCN2C(=O)CCc2ccccc2)on1` (stereo not drawn), which max response is on record?
The max response was -8.66%.

Which max response does the source give for `CC(=O)c1cccc(-c2cnc3c(NC=O)cc(-c4ccccc4Oc4ccccc4)cn23)c1` here?
The max response was -13%.

How did the max response turn out when `Cc1ccc(-c2c(N)nc3ncccn23)cc1` was run?
Its max response is 0.002%.

With `CCc1cc(-c2nnn(CCC3COCCO3)c2CC)ccc1-c1cn(Cc2ccc3ccccc3c2)nn1` (stereo not drawn) as the compound, how does the max response read?
The max response was 10.5%.

How did the max response turn out when `CCCNC(=O)C1(C)CCCN(C(=O)c2oc3ccccc3c2C)C1` (stereo not drawn) was run?
The max response was -7.4%.

For `O=C1[C@H]2[C@@H](c3ccc(C(F)(F)F)cc3)N[C@]3(CCCN(Cc4ccc(Cl)cc4)C3=O)[C@H]2C(=O)N1Cc1ccccc1`, which max response is on record?
Its max response is 6.21%.

`CC(C)Cn1cc(-c2cncc3nccn23)cn1` was tested. Which max response did it give?
The max response was 1.47%.

How did the max response turn out when `CC1=C(C(=O)N(C(C)C)C(C)C)CC(CC(=O)NCC2CCCCC2)C(=O)N1Cc1ccccc1` (stereo not drawn) was run?
The max response was -7.86%.

For `CCC(c1nnnn1Cc1ccco1)N(CCc1ccccc1)Cc1cc2ccc(OC)cc2[nH]c1=O` (stereo not drawn), which max response is on record?
Its max response is -64.1% (active).

For `Fc1ccc(COc2ccc(-c3nnco3)cc2)cc1`, which max response is on record?
Its max response is -2.69%.

`CC(=O)c1cccc(-c2cnc3c(NC=O)cc(-c4ccc(N(C)C)cc4)cn23)c1` was tested. Which max response did it give?
The max response was -17.5%.

With `O=C(c1ccc(C(F)(F)F)cc1)N1CCC(=O)N([C@H](COCc2ccccc2)Cc2ccccc2)CC1` as the compound, how does the max response read?
The max response was 5.29%.

Which max response does the source give for `CC(C)Cn1c(SCC(=O)Nc2ccc(Cl)cc2F)nc(O)cc1=O` here?
Its max response is 3.57%.

`O=C(COC(=O)c1cccs1)NCc1cccs1` was tested. Which max response did it give?
The max response was -2.68%.

How did the max response turn out when `N=c1c2c3c(sc2ncn1N)CCCCC3` was run?
The max response was 0.011%.

How did the max response turn out when `NS(=O)(=O)c1ccc(N=Nc2c(O)[nH]c3ccc(Br)cc23)cc1` was run?
The max response was -0.139%.

For `CCOC(=O)C1Nc2ccc(C(F)(F)F)cc2C2C=CCC12` (stereo not drawn), which max response is on record?
Its max response is -55.4% (active).

How did the max response turn out when `CC1CCN(C(=O)COC(=O)CCC(=O)c2cccs2)CC1` was run?
The max response was -4%.

How did the max response turn out when `Cc1[nH]c2ccccc2c1C(=O)c1cc([C@H](NC(=O)OC(C)(C)C)C(C)C)sc1N` was run?
Its max response is 2.87%.

Which max response does the source give for `Clc1cccc(Cc2c(-c3cccc(Cl)c3)nc3ccc(Cl)cn23)c1` here?
Its max response is -3.6%.

For `COc1ccc(N(C(=O)c2cccnc2)S(=O)(=O)c2ccc3c(c2)n(C)c(=O)n3C)cc1`, which max response is on record?
The max response was -3.4%.

`COc1cc(/C=N/NC(=O)c2cc(C)n(-c3ccc(F)cc3)c2C)cc(OC)c1O` was tested. Which max response did it give?
Its max response is -10.7%.

Which max response does the source give for `CC1Cc2[nH][nH]c(=O)c2C(C2CC2)O1` (stereo not drawn) here?
The max response was 6.96%.

How did the max response turn out when `CCOC(=O)N1CCN(C(=O)C[C@@H]2C[C@@]3(C(=O)OC)CC(C)(C)CC=C3N(Cc3ccco3)C2=O)CC1` was run?
The max response was -4.8%.

`CN(C(=O)c1ccccn1)c1nnc(-c2ccccn2)s1` was tested. Which max response did it give?
The max response was 3.64%.

For `CCc1nc2c(OCCC3CCCCC3)cccn2c1N(C)C(=O)c1ccco1`, which max response is on record?
Its max response is -1.87%.

How did the max response turn out when `CCC(c1nnnn1-c1ccc2c(c1)OCCO2)N1CCN(c2ccc(C(F)(F)F)cn2)CC1` (stereo not drawn) was run?
The max response was -0.412%.

How did the max response turn out when `CCOCCC(=O)Nc1ccc2c(c1)c(=O)n(C)n2-c1ccc2ccccc2c1` was run?
Its max response is 0.749%.

With `O=C1NC[C@@H](CCCCN2CCN(CCc3ccc(O)cc3)C(=O)C2=O)N(CC2CCCCC2)C1=O` as the compound, how does the max response read?
Its max response is -1.17%.

With `Cc1cc(C(=O)N/N=C/c2ccc(O)c([N+](=O)[O-])c2)c(C)n1-c1ccc(F)cc1` as the compound, how does the max response read?
Its max response is -71% (active).

Which max response does the source give for `O=c1[nH]n(-c2ccc([N+](=O)[O-])cc2)c(=O)c2ccccc12` here?
The max response was -53.6% (active).

`COC(=O)c1cccc(NC(=O)CSc2nc(C)cc(=O)[nH]2)c1` was tested. Which max response did it give?
Its max response is -26.1%.

Which max response does the source give for `CCCCNC(=O)OC1CC2CC1[C@H]1CCCCN1C2=O` (stereo partly drawn) here?
The max response was 2.78%.

For `CC1(C(=O)NS(=O)(=O)Cc2cccc(Cl)c2)CCN1C(=O)Cc1ccccc1` (stereo not drawn), which max response is on record?
The max response was 1.29%.

`CC(=O)Nc1cccc(-c2ccnc3c2CC(C)(C(=O)NCc2ccccc2)O3)c1` (stereo not drawn) was tested. Which max response did it give?
The max response was 0.0166%.

Which max response does the source give for `CCCCc1c(-c2ccc(Br)cc2)ncn1CCc1ccccc1OC` here?
Its max response is 11.5%.

How did the max response turn out when `CCC(c1nnnn1Cc1ccco1)N(Cc1cc2cc(OC)ccc2[nH]c1=O)C1CCCCC1` (stereo not drawn) was run?
Its max response is -18.4%.

With `C/C(=N\NC(=O)c1ccc(NS(=O)(=O)c2cccs2)cc1)c1ccc2ccccc2c1` as the compound, how does the max response read?
The max response was -63% (active).

For `Cc1cc(Br)ccc1NC(=O)CCCOc1cc(=O)n(C)c2ccccc12`, which max response is on record?
The max response was 3.17%.

Which max response does the source give for `CC(C)NC(=O)Nc1ccc2c(c1)C(=O)N([C@H](C)CO)C[C@H](C)[C@@H](CN(C)Cc1ccc(C(F)(F)F)cc1)OCCCC[C@@H](C)O2` here?
The max response was 10.4%.

For `NC(=O)c1c(NC(=O)CSc2nnc(-c3ccco3)n2N)sc2c1CCCC2`, which max response is on record?
Its max response is -79.7% (active).

`CSc1ncnc2c1ncn2CCCNCC(C)c1ccccc1` (stereo not drawn) was tested. Which max response did it give?
Its max response is -2.55%.

For `C1=C(N2CCOCC2)/C(=C/c2nc3ccccc3[nH]2)CC1`, which max response is on record?
The max response was -77.5% (active).

`O=c1[nH]c(N2CCOCC2)nc2ccccc12` was tested. Which max response did it give?
The max response was -4.73%.

Which max response does the source give for `CCNC(=S)NNC(=O)Cc1ccccc1` here?
The max response was 5.73%.

With `O=C(CCc1ccc(O)cc1)NN=Cc1cc(Br)ccc1O` as the compound, how does the max response read?
Its max response is -16.2%.

`COc1ccc(C(=O)N2CCC(C(=O)Nc3ccc(C)cc3)CC2)cc1` was tested. Which max response did it give?
Its max response is -67.6% (active).

How did the max response turn out when `O=C(CCCN1C(=O)/C(=C/c2ccccc2)SC1=S)Nc1ccc(O)cc1` was run?
The max response was 0.839%.

`Cc1ccc(Cc2c(-c3ccccc3)nc3ccc(Cl)cn23)cc1` was tested. Which max response did it give?
Its max response is 3.67%.

For `CCN(CC)c1ccc(C(=O)N/N=C/c2ccc(N3CCOCC3)cc2)cc1`, which max response is on record?
The max response was -1.97%.

For `CCCCCCCCN1C(=O)[C@H](CC(=O)NCc2cccc3ccccc23)C[C@@]2(C(=O)OC)CCCCC=C12`, which max response is on record?
Its max response is 22.3%.

How did the max response turn out when `CCc1nc2c(OCc3ccc(F)c(F)c3)cccn2c1N(C)C(=O)c1ccco1` was run?
Its max response is -3.84%.

How did the max response turn out when `CC1(C(=O)NCc2ccc(F)c(F)c2)Cc2c(-c3ccc4c(c3)OCO4)ccnc2O1` (stereo not drawn) was run?
Its max response is 0.999%.

With `CC(C)CCNC(=O)c1[nH]c(C(F)(F)F)nc1-c1ccccc1` as the compound, how does the max response read?
Its max response is -8.89%.

For `C=CCc1cccc(/C=N/NC(=O)COc2ccc(-n3cnnn3)cc2)c1O`, which max response is on record?
Its max response is -0.249%.

With `CCOC(=O)N1C(=O)C[C@](Sc2ccc(C)cc2)(C(=O)OC)[C@H]1c1ccccc1` as the compound, how does the max response read?
Its max response is 5.07%.

For `Cc1ccc(CNC(=O)c2cccc3c2C(=O)c2ccc(N4CCC(C)CC4)cc2S3(=O)=O)cc1`, which max response is on record?
The max response was -1.75%.

Which max response does the source give for `COc1ccc(CNC(=O)C2CCN(C(=O)c3ccccc3)CC2)cc1` here?
The max response was 6.89%.
